According to PubChem BioAssay (NCATS):
Results filed as inconclusive are left out. Active and inactive are the calls of the source. The call rests on the fitted dose curve; in most records, active means well fitted cell-killing curve with a large enough effect; inconclusive means small, poorly fitted or top-dose-only effect, or effect the other way; inactive means flat fitted curve, though single readings scatter.

Assays:
Assay in all cases: Primary qHTS to identify gynecologic anti-cancer compounds using libraries of approved drugs and bioactive compounds (AID 1345084); further: nearly all actives have a fitted effect of over 55% in size
[1] = test system: C33A; conditions: Gynecologic cancer cell panel viability, ATPlite luminescence, 48 h; series mostly up to 57.5 µM
Procedure, shortened: (§1)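 Cytotoxicity screen measuring ATP content by luciferase luminescence. Each compound is applied at five concentrations for 48 h at 37 C with 5% CO2.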

[2] = test system: CAOV3; conditions: Gynecologic cancer cell panel viability, ATPlite luminescence, 48 h; series mostly up to 57.5 µM
Procedure, shortened: as §1

[3] = test system: CASKI; conditions: Gynecologic cancer cell panel viability, ATPlite luminescence, 48 h; series mostly up to 57.5 µM
Procedure, shortened: as §1

[4] = test system: Es-2; conditions: Gynecologic cancer cell panel viability, ATPlite luminescence, 48 h; series mostly up to 57.5 µM
Procedure, shortened: as §1

[5] = test system: HeLa; conditions: Gynecologic cancer cell panel viability, ATPlite luminescence, 48 h; series mostly up to 57.5 µM
Procedure, shortened: as §1

[6] = test system: Hek293T; conditions: Gynecologic cancer cell panel viability, ATPlite luminescence, 48 h, control line for the selectivity index; series mostly up to 57.5 µM
Procedure, shortened: as §1

[7] = test system: JEG-3; conditions: Gynecologic cancer cell panel viability, ATPlite luminescence, 48 h; series mostly up to 57.5 µM
Procedure, shortened: as §1

[8] = test system: OV90; conditions: Gynecologic cancer cell panel viability, ATPlite luminescence, 48 h; series mostly up to 57.5 µM
Procedure, shortened: as §1

[9] = test system: PA-1; conditions: Gynecologic cancer cell panel viability, ATPlite luminescence, 48 h; series mostly up to 57.5 µM
Procedure, shortened: as §1

[10] = test system: SKOV3; conditions: Gynecologic cancer cell panel viability, ATPlite luminescence, 48 h; series mostly up to 57.5 µM
Procedure, shortened: as §1

[11] = test system: Tov-21-G; conditions: Gynecologic cancer cell panel viability, ATPlite luminescence, 48 h; series mostly up to 57.5 µM
Procedure, shortened: as §1

[12] = test system: Tov112D; conditions: Gynecologic cancer cell panel viability, ATPlite luminescence, 48 h; series mostly up to 57.5 µM
Procedure, shortened: as §1

Measured: Potency
Potency means the concentration at half of the fitted maximal effect.

CCOc1ccc2nc(SCCN3CCOCC3)[nH]c2c1
inactive: all assays above

N#C[C@@H]1CCCN1C(=O)CNC12CC3CC(CC(O)(C3)C1)C2
inactive: all assays above

CC(C)CN(C[C@@H](O)[C@H](Cc1ccccc1)NC(=O)O[C@@H]1CO[C@H]2OCC[C@H]21)S(=O)(=O)c1ccc(N)cc1
inactive: all assays above

C=C[C@@H]1[C@H](O[C@@H]2O[C@H](CO)[C@@H](O)[C@H](O)[C@H]2O)OC=C(C(=O)O)[C@H]1CCOC(=O)/C=C/c1ccc(O)c(O)c1
inactive: all assays above

CSc1ccc(C(=O)N[C@@H]2CCCC[C@@H]2NC(=O)CNC(=O)c2cc(C(F)(F)F)ccc2NC(=O)NC(C)C)cc1
inactive: all assays above

CC(=O)O[C@@H]1C[C@@H](OC(C)=O)C(C)(C)/C=C/[C@H](C)[C@H](OC(C)=O)[C@@]2(O)C[C@H](C)[C@H](OC(=O)c3ccccc3)[C@@H]2/C=C/1C
inactive: all assays above

CC1(C)C[C@H](O)C[C@@]2(C)OC(=O)C=C12
inactive: all assays above

COC(=O)c1ccccc1O[C@@H]1O[C@H](CO)[C@@H](O)[C@H](O)[C@H]1O[C@@H]1O[C@@H](C)[C@H](O)[C@@H](O)[C@H]1O
inactive: all assays above

Nc1ncnc2c1nc(N)n2[C@@H]1O[C@H](CO)[C@@H](O)[C@H]1O
active: [1] 3.55 µM | [2] 1.26 µM | [3] 3.16 µM | [4] 3.16 µM | [5] 5.01 µM | [6] 7.94 µM | [7] 15.8 µM | [8] 3.55 µM | [9] 4.47 µM | [10] 3.16 µM | [11] 3.16 µM | [12] 3.55 µM

CC(C)(F)C[C@@H](N[C@@H](c1ccc(-c2ccc(S(C)(=O)=O)cc2)cc1)C(F)(F)F)C(=O)NC1(C#N)CC1
inactive: all assays above

CC1=CC(=O)CC(C)(CO)C1(O)/C=C/C(C)O[C@@H]1O[C@H](CO)[C@@H](O)[C@H](O)[C@H]1O (stereo not given in full)
inactive: all assays above

C[C@H](O)[C@H](O)/C=C/c1cccc(O)c1CO
inactive: all assays above

C=C1CC[C@H]2[C@@](C)(CCC(O)[C@@]2(C)CO)[C@@H]1CCC1=CCOC1=O (stereo not given in full)
inactive: all assays above

OC[C@H]1O[C@@H](OCCc2ccc(O)cc2)[C@H](O[C@@H]2OC[C@](O)(CO)[C@H]2O)[C@@H](O)[C@@H]1O
inactive: all assays above

CC(C)(C)c1ccc(S(=O)(=O)Nc2ccc(Cl)cc2C(=O)c2cc[n+]([O-])cc2)cc1
inactive: all assays above
